Results reported in PubChem BioAssay (NCI).
The panel holds about 83,000 compounds, 20% with a hit somewhere; the sample as a whole holds those more often.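 Percent growth is the endpoint: 0 to 100 indicates growth inhibition (40 means 60% inhibition), 0 means no net growth, and negative values indicate cell death.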 The source made the active and inactive calls. The calls were made as follows: active = growth percent below 10; inactive = the rest.

The compounds below were run on A549/ATCC NSCLC (assay: NCI-60 one-dose screen, 48 h (100 = growth as untreated, 0 = no growth, -100 = all killed)). Settings: 10 µM unless noted.
For `COc1ccc2nc(-c3ccc(Cl)cc3)cc(-c3nnc(SCC(=O)Nc4ccc(/C(C)=N\O)cc4)o3)c2c1`, the growth was -9.66% (active). With `C/C(=C\c1cnc(C)s1)[C@@H]1C[C@@H]2O[C@@H]2CCC[C@H](C)[C@H](O)[C@@H](C)C(=O)C(C)(C)[C@@H](O)CC(=O)O1` the growth was 42.3% (inactive). With `O=C(/C(=C\c1c(-c2ccccc2)[nH]c2ccccc12)S(=O)(=O)c1ccccc1)c1ccccc1` the growth was 44.6% (inactive). With `O=c1[nH]c(-c2cccc(F)c2)cc2cc(F)ccc12` the growth was 25.6% (inactive). For `O=C1CS/C(=N/c2nnc(-c3ccc(O)cc3)s2)N1`, the growth was 89.9% (inactive). In the case of `C[C@H](Oc1cc(-c2cnn(C3CCNCC3)c2)cnc1N)c1c(Cl)ccc(F)c1Cl`, the growth is reported as 72% (inactive). With `COCCOCCOCc1n(Cc2ccc3ccccc3n2)c2ccccc2[n+]1Cc1ccc2ccccc2n1` the growth was 39.4% (inactive). `CCOC(=O)c1cnn(-c2nc(-c3ccc(F)cc3)c(C#N)c(N3CCOCC3)n2)c1N` was tested, and the growth was 93.9% (inactive). For `CC(=O)c1c(OCC#N)ccc2c(C)cc(=O)oc12`, the growth was 99.9% (inactive). `CN(CCC#N)C(=O)Nc1ccccc1` was tested, and the growth was 101% (inactive). For `C#Cc1ccccc1NC(=O)c1sc2nc3c(cc2c1N)CCCCC3`, the growth was 99.2% (inactive). For `COCCOC(=O)COc1ccc(OC)cc1`, the growth was 99.2% (inactive). For `C#C[C@@]1(O)[C@@H](CO)O[C@@H](n2cnc3c(-c4ccccc4)ncnc32)[C@@H]1O`, the growth was 94.1% (inactive). With `COc1cc(NCC(=O)Nc2cc(Nc3ccc(C)cc3)ncn2)c(Cl)c(OC)c1Cl` the growth was 80.1% (inactive). For `COc1ccc2oc(=O)cc(-c3c(C#N)c(N)n4nc(N)c(C#N)c4c3C#N)c2c1`, the growth was 95% (inactive). In the case of `O=C1NC(SCc2ccc(F)cc2)=N/C1=C/c1cccc(OCc2ccc(Cl)cc2)c1`, the growth is reported as 26.2% (inactive). For `COc1ccc(Nc2nc(SCC(C)C)nc(-c3ccc(F)cc3)c2C#N)cc1`, the growth was 62.5% (inactive). For `COC(=O)/C=C1\SC(=Nc2ccc(F)cc2)N(CCc2c[nH]c3ccccc23)C1=O`, the growth was 79% (inactive). With `Nc1c(C(=O)Nc2ccccc2)sc2nc3c(cc12)CN(C(=O)OCc1ccccc1)CC3` the growth was 50.2% (inactive). In the case of `COc1ccc(C2=NN(c3ccc(S(N)(=O)=O)cc3)C(c3ccc(Cl)cc3)C2)c(O)c1` (centres undefined), the growth is reported as 33% (inactive). `COc1ccc(C(C)c2cc(OC)c(OC)c(OC)c2)cc1` (centres undefined) was tested, and the growth was 18.6% (inactive). In the case of `COc1ccc(-n2nc(C(=O)NCC(=O)O)nc2-c2ccccc2)cc1`, the growth is reported as 97.8% (inactive). `CCOC(=O)C1=C(C)n2nc(CC#N)c(C#N)c2NC1c1ccc(Cl)cc1` (centres undefined) was tested, and the growth was 104% (inactive). With `Nc1c(C(=O)Nc2ccccn2)sc2nc3c(cc12)CCCC3` the growth was 46.4% (inactive). With `CCN1CCC[C@H]1c1cc(O)c2c(c1OC)C[C@H]1C[C@H]3[C@H](N)C(=O)C(C(N)=O)=C(O)[C@@]3(O)C(=O)C1=C2O` the growth was 6.12% (active). For `Cc1cc(O)cc(O)c1N=NC1=NCCS1`, the growth was 101% (inactive). `COC(=O)c1cncc(C(=O)Nc2ccc(-n3cnc4ccccc43)cc2)c1` was tested, and the growth was 94.4% (inactive). With `CNc1cccc2c1C(=O)c1cccc(N)c1C2=O` the growth was 59.8% (inactive). In the case of `O=S(=O)(Nc1nccs1)c1ccc(Nc2nc(-c3ccncc3)cs2)cc1`, the growth is reported as 104% (inactive). For `CN1C(=O)c2cc(Cl)nc3c(NC(=O)c4cccc(Cl)c4)c(Cl)c(NC(=O)c4cccc(Cl)c4)c1c23`, the growth was 83.8% (inactive). `O=C(O)COc1ccc2c(=O)c3sc4c(=O)c5ccccc5c(=O)c4c3c(=O)c2c1` was tested, and the growth was -44.8% (active). With `O=C(Nc1nc(-c2ccccc2)cs1)c1cc(-c2ccc(Br)cc2)nc2ccccc12` the growth was 36.5% (inactive). For `Cc1cc(Nc2nc(SCc3ccc(C(=O)Nc4ccc(F)cc4N)cc3)nn3cccc23)n[nH]1`, the growth was 30.8% (inactive). With `O=C1NCc2ccc3c(-c4cccc(Cl)c4)c[nH]c3c21` the growth was 15.8% (inactive). With `O=C(CN1N=C(c2ccc(F)cc2)CCC1=O)Nc1nccs1` the growth was 77.8% (inactive). For `O=C1Nc2ccc(Cl)cc2/C1=N/c1nc(-c2ccc(F)cc2)cs1`, the growth was 43.6% (inactive). `OCCNc1nc(NCCO)nc(Nc2ccc(C3=NN(c4cc(Cl)cc(Cl)c4)C(c4ccc(Cl)cc4)C3)cc2)n1` (centres undefined) was tested, and the growth was 2.31% (active).

Each compound was assayed on 786-0 renal in the same assay as above. Settings: 10 µM unless noted.
For `COc1ccc2nc(-c3ccc(Cl)cc3)cc(-c3nnc(SCC(=O)Nc4ccc(/C(C)=N\O)cc4)o3)c2c1`, the growth was 25.9% (inactive). In the case of `C/C(=C\c1cnc(C)s1)[C@@H]1C[C@@H]2O[C@@H]2CCC[C@H](C)[C@H](O)[C@@H](C)C(=O)C(C)(C)[C@@H](O)CC(=O)O1`, the growth is reported as 43.6% (inactive). With `O=C(/C(=C\c1c(-c2ccccc2)[nH]c2ccccc12)S(=O)(=O)c1ccccc1)c1ccccc1` the growth was 68.1% (inactive). For `O=c1[nH]c(-c2cccc(F)c2)cc2cc(F)ccc12`, the growth was 44.2% (inactive). In the case of `O=C1CS/C(=N/c2nnc(-c3ccc(O)cc3)s2)N1`, the growth is reported as 95% (inactive). `C[C@H](Oc1cc(-c2cnn(C3CCNCC3)c2)cnc1N)c1c(Cl)ccc(F)c1Cl` was tested, and the growth was 49.2% (inactive). `COCCOCCOCc1n(Cc2ccc3ccccc3n2)c2ccccc2[n+]1Cc1ccc2ccccc2n1` was tested, and the growth was 77.8% (inactive). `CCOC(=O)c1cnn(-c2nc(-c3ccc(F)cc3)c(C#N)c(N3CCOCC3)n2)c1N` was tested, and the growth was 82.5% (inactive). In the case of `CC(=O)c1c(OCC#N)ccc2c(C)cc(=O)oc12`, the growth is reported as 106% (inactive). With `CN(CCC#N)C(=O)Nc1ccccc1` the growth was 101% (inactive). `C#Cc1ccccc1NC(=O)c1sc2nc3c(cc2c1N)CCCCC3` was tested, and the growth was 123% (inactive). In the case of `COCCOC(=O)COc1ccc(OC)cc1`, the growth is reported as 109% (inactive). With `C#C[C@@]1(O)[C@@H](CO)O[C@@H](n2cnc3c(-c4ccccc4)ncnc32)[C@@H]1O` the growth was 98.8% (inactive). `COc1cc(NCC(=O)Nc2cc(Nc3ccc(C)cc3)ncn2)c(Cl)c(OC)c1Cl` was tested, and the growth was 96.7% (inactive). `COc1ccc2oc(=O)cc(-c3c(C#N)c(N)n4nc(N)c(C#N)c4c3C#N)c2c1` was tested, and the growth was 103% (inactive). For `O=C1NC(SCc2ccc(F)cc2)=N/C1=C/c1cccc(OCc2ccc(Cl)cc2)c1`, the growth was -33.3% (active). For `COc1ccc(Nc2nc(SCC(C)C)nc(-c3ccc(F)cc3)c2C#N)cc1`, the growth was 60.8% (inactive). With `COC(=O)/C=C1\SC(=Nc2ccc(F)cc2)N(CCc2c[nH]c3ccccc23)C1=O` the growth was 104% (inactive). With `Nc1c(C(=O)Nc2ccccc2)sc2nc3c(cc12)CN(C(=O)OCc1ccccc1)CC3` the growth was 50% (inactive). `COc1ccc(C2=NN(c3ccc(S(N)(=O)=O)cc3)C(c3ccc(Cl)cc3)C2)c(O)c1` (centres undefined) was tested, and the growth was 67.1% (inactive). For `COc1ccc(C(C)c2cc(OC)c(OC)c(OC)c2)cc1` (centres undefined), the growth was 22.6% (inactive). `COc1ccc(-n2nc(C(=O)NCC(=O)O)nc2-c2ccccc2)cc1` was tested, and the growth was 102% (inactive). `CCOC(=O)C1=C(C)n2nc(CC#N)c(C#N)c2NC1c1ccc(Cl)cc1` (centres undefined) was tested, and the growth was 106% (inactive). In the case of `Nc1c(C(=O)Nc2ccccn2)sc2nc3c(cc12)CCCC3`, the growth is reported as 48.7% (inactive). `CCN1CCC[C@H]1c1cc(O)c2c(c1OC)C[C@H]1C[C@H]3[C@H](N)C(=O)C(C(N)=O)=C(O)[C@@]3(O)C(=O)C1=C2O` was tested, and the growth was 3.89% (active). With `Cc1cc(O)cc(O)c1N=NC1=NCCS1` the growth was 96.6% (inactive). `COC(=O)c1cncc(C(=O)Nc2ccc(-n3cnc4ccccc43)cc2)c1` was tested, and the growth was 105% (inactive). With `CNc1cccc2c1C(=O)c1cccc(N)c1C2=O` the growth was 38% (inactive). With `O=S(=O)(Nc1nccs1)c1ccc(Nc2nc(-c3ccncc3)cs2)cc1` the growth was 97.8% (inactive). `CN1C(=O)c2cc(Cl)nc3c(NC(=O)c4cccc(Cl)c4)c(Cl)c(NC(=O)c4cccc(Cl)c4)c1c23` was tested, and the growth was 41.6% (inactive). With `O=C(O)COc1ccc2c(=O)c3sc4c(=O)c5ccccc5c(=O)c4c3c(=O)c2c1` the growth was 70.9% (inactive). With `O=C(Nc1nc(-c2ccccc2)cs1)c1cc(-c2ccc(Br)cc2)nc2ccccc12` the growth was 65.4% (inactive). With `Cc1cc(Nc2nc(SCc3ccc(C(=O)Nc4ccc(F)cc4N)cc3)nn3cccc23)n[nH]1` the growth was 44.1% (inactive). For `O=C1NCc2ccc3c(-c4cccc(Cl)c4)c[nH]c3c21`, the growth was 31.4% (inactive). For `O=C(CN1N=C(c2ccc(F)cc2)CCC1=O)Nc1nccs1`, the growth was 103% (inactive). `O=C1Nc2ccc(Cl)cc2/C1=N/c1nc(-c2ccc(F)cc2)cs1` was tested, and the growth was 47.3% (inactive). With `OCCNc1nc(NCCO)nc(Nc2ccc(C3=NN(c4cc(Cl)cc(Cl)c4)C(c4ccc(Cl)cc4)C3)cc2)n1` (centres undefined) the growth was -19.6% (active).
